Reference: PubChem BioAssay AID1527 (The Scripps Research Institute Molecular Screening Center, 2009)
Hit rate of the full screen: of about 290,000 compounds, about 2,600 (0.9%) were called active.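 How the source made its calls: active means inhibition above the mean of all tested compounds plus 3 SD, cutoff set per screening run (cut at about 7.5% in these data); inactive means the rest.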 This excerpt belongs to a sample that is enriched for actives.

Each compound was assayed on VIM-2 metallo-beta-lactamase (Pseudomonas aeruginosa) (assay: inhibition of VIM-2 nitrocefin hydrolysis – biochemical, epi-absorbance readout, Pseudomonas aeruginosa enzyme, primary screen (AID 1527;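 further: red hydrolysis product quenches plate fluorescence so inhibitors raise well fluorescence; 0% = enzyme with DMSO and 100% = DMSO without enzyme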)). Conditions: purified VIM-2, nitrocefin hydrolysis, epi-absorbance fluorescence; at 5.6 µM; stronger effect = higher value.
CCC1CCCCN1CCCNC(=O)Cn1nc(-c2ccccc2)ccc1=O (configuration not stated) was tested, and the inhibition was -1.79% (inactive).
For Cc1c(OC(C)C(=O)NCC2CCC(C(=O)O)CC2)ccc2c1oc(=O)c1ccccc12 (configuration not stated), the inhibition was 10.8% (active).
For Cc1ccccc1-c1n[nH]c(=S)n1C, the inhibition was 2.67% (inactive).
In the case of O=C1Nc2ccccc2/C1=C/c1ccnc2ccccc12, the inhibition was 8.11% (active).
With CC(=O)c1ccc2c(ccc3ccccc32)c1 the inhibition was -0.35% (inactive).
With O=C(NCCOc1ccccc1F)Nc1ccc(Br)cc1 the inhibition was -1.38% (inactive).
In the case of CCCc1[nH]nc2c1C(c1ccc(Br)s1)C(C#N)=C(N)O2 (configuration not stated), the inhibition was 8.14% (active).
Cc1ccc(CN(N=Nc2nonc2N)c2nonc2N)c(C)c1 was tested, and the inhibition was -1.22% (inactive).
For CCc1cc(=O)oc2cc(C)cc(OCC(=O)N3CCC[C@@H]3C(=O)O)c12, the inhibition was 14.5% (active).
With Cc1cc(-c2ccc(/C=N/n3cnnc3)o2)c([N+](=O)[O-])cc1C the inhibition was 41.5% (active).
In the case of CCOC(=O)[C@@H]1[C@H]2COc3cc(OC)ccc3[C@H]2N2C(=O)N(c3ccc(F)cc3)C(=O)[C@]12C, the inhibition was -2.77% (inactive).
For O=C(NCC1CCCO1)c1ccccc1-c1nc(-c2ccccc2Cl)no1 (configuration not stated), the inhibition was -2.71% (inactive).
In the case of O=C(COc1cc2oc(=O)c3c(c2cc1Cl)CCC3)NCCCN1CCOCC1, the inhibition was 27.2% (active).
With Cc1c(C)c2c(OCC(=O)NCCCO)cc3c(c2oc1=O)CCC(C)(C)O3 the inhibition was 1.34% (inactive).
O=C(NCCCN1CCOCC1)c1ccccc1NS(=O)(=O)c1ccc(Br)cc1 was tested, and the inhibition was -2.82% (inactive).
With O=C(O)CC/C(=C\c1cc2c(cc1Br)OCO2)c1nc2ccccc2s1 the inhibition was 7.92% (active).
With Cc1cc(S(=O)(=O)NCc2ccccn2)c(Cl)cc1Cl the inhibition was -1.51% (inactive).
With O=C(O)c1ccc2c3c(cccc13)C(=O)N(OS(=O)(=O)c1ccccc1)C2=O the inhibition was 0.17% (inactive).
Cc1ccc2[nH]c(=O)c(CC(=O)O)c(-c3ccccc3)c2c1 was tested, and the inhibition was -3.01% (inactive).
For CN(C)CCCN(C(=O)c1ccc(S(=O)(=O)N2CCCc3ccccc32)cc1)c1nc2ccc(F)cc2s1, the inhibition was -1.07% (inactive).
For CCOc1ccc(NC(=O)CN2CCN(CC(=O)Nc3ccc(OC)cc3)CC2)cc1, the inhibition was 0.38% (inactive).
For COc1cc(CN2CCCC(C(=O)c3ccc(SC)cc3)C2)cc(Cl)c1O (configuration not stated), the inhibition was -0.31% (inactive).
In the case of Cc1cccn2c(=O)c3cc(C(=O)NCCN4CCOCC4)c(=N)n(Cc4cccnc4)c3nc12, the inhibition was 4.67% (inactive).
Cc1cc2c(cc1C)[n+](C)cn2CC(O)COCC1CC=CCC1 (configuration not stated) was tested, and the inhibition was -3.17% (inactive).
With CN1CCN(C(=O)CCc2ncc(C(F)(F)F)cc2Cl)CC1 the inhibition was 7.72% (active).
For CN(C)/C=C1/C(=O)Nc2ccccc21, the inhibition was -0.22% (inactive).
With Cc1cc(Cl)ccc1OCCCC(=O)NCc1ccncc1 the inhibition was -1.05% (inactive).
For C[C@H](NC(=O)[C@@H]1Cc2ccccc2CN1C(=O)OC(C)(C)C)C(=O)NC1CCCC1, the inhibition was -2.43% (inactive).
In the case of CCC(C)c1ccc(NC(=S)N2CCCC2)cc1 (configuration not stated), the inhibition was -4.58% (inactive).
For C=CCn1c(-c2sc(-c3ccccc3)nc2C)n[nH]c1=S, the inhibition was -5.93% (inactive).
With COc1ccc(S(=O)(=O)N(CC(=O)NCc2ccco2)c2ccc(F)cc2)cc1 the inhibition was -4.2% (inactive).
With O=c1c2ccccc2oc2nc(C3CCCCC3)n(Cc3ccco3)c(=O)c12 the inhibition was -2.32% (inactive).
With CC(C)[C@H](NC(=O)N1CC(=O)Nc2ccccc21)C(=O)N[C@@H](Cc1c[nH]c2ccccc12)C(=O)O the inhibition was -2.42% (inactive).
For COc1ccccc1N1CCN(c2nc(C)cc(=O)[nH]2)CC1, the inhibition was -1.83% (inactive).
CCN1CCN(CCNC(=O)c2ccc(/C=C3/Sc4ccccc4N(Cc4cccc(C)c4)C3=O)cc2)CC1 was tested, and the inhibition was -2.77% (inactive).
Cc1cc(C)c2c(n1)nn1c(N3CCN(c4cccc(Cl)c4)CC3)cc(C)nc21 was tested, and the inhibition was -6.43% (inactive).
For CCc1cc(=O)oc2c(C)c(OCC(=O)NCCN3CCOCC3)ccc12, the inhibition was 6.89% (inactive).
With CS(=O)(=O)Nc1ccccc1N=C(c1ccccc1)c1ccccc1 the inhibition was -0.7% (inactive).
With CN(C)CCCn1c(=O)n(Cc2ccccc2)c(=O)c2c3c(sc21)CCCCC3 the inhibition was -0.19% (inactive).
For Cc1ccc(-n2c(C)cc(C(=O)CSc3nnc4ccccn34)c2C)cc1, the inhibition was 1.89% (inactive).
COc1nc(N=C(N)N)nc2c(C)cccc12 was tested, and the inhibition was 14.3% (active).
Cc1cccc(N(C)C(=O)c2cc3c(=O)[nH]c4ccc(C)cc4c3s2)c1 was tested, and the inhibition was -1.79% (inactive).
CCCc1ccc(OCCNC(=O)c2ccco2)cc1 was tested, and the inhibition was 33.4% (active).
O=C(N/N=C/c1ccc(Cl)c(Cl)c1)c1ccc2nc[nH]c2c1 was tested, and the inhibition was -1.16% (inactive).
In the case of O=C(NNC(=S)NCCCN1CCOCC1)c1ccncc1, the inhibition was 6.22% (inactive).
With Cc1cc(=O)oc2c(C)c(OCC(=O)NCCc3ccc(S(N)(=O)=O)cc3)ccc12 the inhibition was 10.4% (active).
CCCn1c(SCC(N)=O)nnc1C(C)C was tested, and the inhibition was -1.77% (inactive).
With Cc1nc(N)nc(SCc2ccc([N+](=O)[O-])cc2)c1N the inhibition was -0.52% (inactive).
CCn1cc(S(=O)(=O)c2cccc(C)c2)c(=O)c2cc(F)c(N3CCN(C)CC3)cc21 was tested, and the inhibition was 12.1% (active).
In the case of O=C(NC(=S)Nc1ncccn1)c1ccccc1Br, the inhibition was -1.46% (inactive).
For O=C1N=C(N2CCCC2)S/C1=C\c1cccc(Br)c1, the inhibition was -0.86% (inactive).
In the case of CCCN(CCC)CCNC(=O)c1cc2c(C)nc3ccccc3c2o1, the inhibition was 10.2% (active).
O=C(N/C(=C\c1ccc([N+](=O)[O-])cc1)C(=O)N1CCCCC1)c1ccco1 was tested, and the inhibition was -3.79% (inactive).
With CCOc1cc(/C=C2\SC(N3CCCCC3)=NC2=O)ccc1O the inhibition was 14.9% (active).
For CCN1CCCC1CNC(=O)c1cc2c(=O)n(C)c3ccccc3c2n1C (configuration not stated), the inhibition was 19.9% (active).
Cc1cc2occ(CC(=O)NNC(=O)c3ccccc3F)c2cc1C was tested, and the inhibition was -1.98% (inactive).
For Cc1ccccc1N1CCN(CCCOc2ccc3c(C)cc(=O)oc3c2)CC1, the inhibition was -0.43% (inactive).
Clc1ccc2nc(-c3ccccc3)nc(C(Cl)Cl)c2c1 was tested, and the inhibition was -4.99% (inactive).
In the case of COc1cc(OC)c(NS(=O)(=O)c2cn(C)cn2)cc1Cl, the inhibition was -2.52% (inactive).
In the case of Cn1c(=O)c2c(nc(N3CCCCCC3)n2CC(=O)c2ccc(Br)cc2)n(C)c1=O, the inhibition was -2.28% (inactive).
For CNc1nc2c(C)cccn2c(=O)c1C=Nc1ccc(OC)cc1, the inhibition was 4.33% (inactive).
In the case of Cc1cccc2c(=O)n3c(nc12)CCCCC3, the inhibition was -3.47% (inactive).
With O=C(Nc1ccc(S(=O)(=O)N2CCCCCC2)cc1)c1c(F)cccc1F the inhibition was -0.68% (inactive).
With COc1ccc(Nc2cc(C)nc(-n3nc(C)cc3C)n2)cc1 the inhibition was 12.7% (active).
With Cn1c(-c2sccc2OCc2cccc(C(F)(F)F)c2)n[nH]c1=S the inhibition was 27% (active).
With COc1cc(/C=N/Nc2nn3cnnc3c3ccccc23)cc(OC)c1OC the inhibition was 25.2% (active).
For COC(=O)c1ccccc1NC(=S)NC(=O)c1ccccc1F, the inhibition was -1.44% (inactive).
In the case of O=C(COC(=O)c1c2c(nc3ccccc13)/C(=C\c1cccs1)CCC2)Nc1ccccc1Cl, the inhibition was -4.79% (inactive).
Fc1ccc(Br)cc1/C=N/n1cnnc1 was tested, and the inhibition was 1.26% (inactive).
CC1=NN(c2ccc(Cl)c(C(=O)O)c2)C(=O)/C1=C/c1ccc(-c2ccccc2[N+](=O)[O-])o1 was tested, and the inhibition was -1.65% (inactive).
Cc1ccccc1C(=O)NC(=S)NC1CC1 was tested, and the inhibition was -2.76% (inactive).
With CN(Cc1ccccn1)Cc1nc(-c2ccc(Cl)cc2)no1 the inhibition was -2.91% (inactive).
For CC1CCN(CCCn2c(SCC(=O)NC3CCCC3)nc3ccccc3c2=O)CC1, the inhibition was -1.12% (inactive).
O=C(NNS(=O)(=O)c1ccccc1)c1cnn(-c2ccc(Cl)cc2)c1C(F)(F)F was tested, and the inhibition was -0.91% (inactive).
For CCCCNC(=S)NNC(=O)c1cc(C)on1, the inhibition was 9.24% (active).
For Cn1c(-c2sc3cc(C(F)(F)F)cnc3c2-c2ccccc2)n[nH]c1=S, the inhibition was -7.11% (inactive).
C=CCc1ccc(OCCOc2cccc(/C=N/n3cnnc3)c2)c(OC)c1 was tested, and the inhibition was 0.81% (inactive).
In the case of O=C(O)CCCn1c(=O)c2cccn2c2ccc(F)cc21, the inhibition was -1.43% (inactive).
In the case of Cc1ccc(Oc2nc3ccccc3n3c(C)nnc23)cc1, the inhibition was 0.26% (inactive).
CCCCc1nc2cc(C(=O)NCCc3cnn(C)c3)ccc2o1 was tested, and the inhibition was 1.12% (inactive).
For CC1CCN(C2=NC(=O)/C(=C/c3ccc(O)cc3)S2)CC1, the inhibition was 1.8% (inactive).
For COc1ccc(S(=O)(=O)N2CCN(C(=O)N(C)C)C2C)cc1 (configuration not stated), the inhibition was -2.86% (inactive).
In the case of NC(=O)c1ccc(NC(=O)COC(=O)c2c3c(nc4ccccc24)/C(=C\c2ccc4c(c2)OCO4)CCC3)cc1, the inhibition was 20.7% (active).
Cc1nn(C)c(Oc2ccccc2)c1CCNS(=O)(=O)c1ccc(F)cc1 was tested, and the inhibition was -2.13% (inactive).
With Cc1ccccc1-c1n[nH]c(=S)n1/N=C/c1ccc(-c2ccccc2Br)o1 the inhibition was -6.24% (inactive).
For O=Cc1c(Nc2ccccc2Cl)nc2ccccn2c1=O, the inhibition was 0.26% (inactive).
For Cc1ccc(S(=O)(=O)N(C)C)cc1NC(=O)c1n[nH]c(=O)c2ccccc12, the inhibition was -0.87% (inactive).
For O=C(N/N=C/c1cccnc1)c1ccc(NC(=O)c2ccc(F)cc2)cc1, the inhibition was -0.77% (inactive).
For O=C(Nc1ccc(S(=O)(=O)N2CCCCC2)cc1)c1cnccn1, the inhibition was -1.24% (inactive).
For COC(=O)N/N=C/c1ccc(-c2ccc(Cl)c(Cl)c2)o1, the inhibition was -1.8% (inactive).
CCCc1ccc(OCC(=O)NNC(=S)NC(=O)c2ccco2)cc1 was tested, and the inhibition was -2.04% (inactive).
With COc1cccc(N(C(=O)c2snc(C(N)=O)c2N)C(C(=O)NCC2CCCO2)c2c[nH]c3ccccc23)c1 (configuration not stated) the inhibition was -0.46% (inactive).
With Cc1ccccc1NC(=O)C1CCCN(C(=O)NCc2ccccc2)C1 (configuration not stated) the inhibition was -2.35% (inactive).
In the case of N#Cc1c2c(c(-c3ccccc3)[nH]c1=O)CCCC2, the inhibition was -0.97% (inactive).
For COc1cc(-c2nnn(CC(=O)NCc3ccccc3)n2)cc(OC)c1OC, the inhibition was -0.9% (inactive).
CCCCC(CC(C)O)c1n[nH]c(=S)n1-c1ccccc1 (configuration not stated) was tested, and the inhibition was -4.22% (inactive).
With Nc1nc(SCc2cccc(Br)c2)n[nH]1 the inhibition was -2.53% (inactive).
